DT40 TDP1 CPT: DT40-hTDP1 cell growth loss with CPT; chicken DT40 Tdp1-/-;hTDP1 cells + 20 nM CPT, ATP luminescence, 48 h; Potency, µM (doses to about 46.2 µM), inactives show at the highest dose activity change, negative = growth inhibition, usual class: inhibitors; 420,000 tested, 12% active; AID 686979; further: nearly all actives have a fitted effect of over 55% in size
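Chicken DT40 Tdp1-/- cells stably complemented with human TDP1 were seeded at 400 cells/well in medium containing 20 nM camptothecin, exposed to pin-transferred compounds, and grown at 37 °C for at least 48 hr. Viability was read as ATP luminescence.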
DT40 TDP1 no CPT: qHTS for Inhibitors of human tyrosyl-DNA phosphodiesterase 1 (TDP1): qHTS in cells in absence of CPT; AID 686978, 2013; DT40 Tdp1-/- hTDP1 cells, no CPT, ATP luminescence, 48 h; 420,000 tested, 15% active; Potency, µM (doses to about 46.2 µM), for the others: at the top dose activity change, negative = growth inhibition, most hits filed as inhibitors; further: nearly all actives have a fitted effect of over 55% in size
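DT40 Tdp1-/-;hTDP1 cells, no CPT (DMSO vehicle only), 400 cells/well; compounds pin-transferred; ≥48 hr, 37 °C; CellTiter-Glo 30 min RT dark, luminescence read.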
KB-V1 cytotox: kills drug-selected multidrug resistant KB-V1 cells; KB-V1 MDR cells viability, CellTiter-Glo, 72 h; AID 1347076; 400,000 tested, 3.4% active; Potency, µM (series often up to 46.1 µM), hits mostly cytotoxic; further: nearly all actives have a fitted effect of over 60% in size
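Cytotoxicity via CellTiter-Glo luminescence after 72 h compound exposure at 37 degrees C. Cells: drug-selected KB-V1 line, DMEM phenol-red free plus 10% FBS. Compounds tested at multiple concentrations; normalized data fitted to concentration-effect curves.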
HT1080 IDH1KD tx: HT-1080 IDH1 knockdown cell toxicity (counter line); HT-1080 IDH1 knockdown viability, ATP luminescence, 48 h; Potency, µM (titrated, usually from 46.1 µM), inactives show top-dose activity, negative = toxicity, usual class: cytotoxic; 360,000 tested, 2% active;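 further: 0% = DMSO wells and -100% = cell-free medium wells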
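% activity derives from luminescence (CellTiter-Glo), normalised to DMSO and no-cell wells. HT-1080-IDH1KD cells, 750/well, had 48 h compound exposure at 37 °C.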
KB-3-1 tox: KB-3-1 parental cell cytotoxicity. KB-3-1 viability, CellTiter-Glo ATP luminescence, 72 h. Potency, µM (titrated, usually from 46.1 µM), hits mostly cytotoxic. 400,000 tested, 1.4% active. AID 1347075; further: nearly all actives have a fitted effect of over 60% in size
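Cells are dispensed, compounds pinned in, plates held at 37 °C for 72 h, then CellTiter-Glo is added and luminescence read after 10 minutes. Cell line: parental KB-3-1 in phenol-red-free DMEM, 10% FBS.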
HT1080NT lethal: kills 2HG-producing HT-1080-NT fibrosarcoma cells; 360,000 tested, 1.6% active; Potency, µM (titrated, usually from 46.1 µM), inactives show at the top dose activity, negative = less viability, hits mostly cytotoxic; AID 686970; HT-1080-NT fibrosarcoma viability, CellTiter-Glo ATP luminescence, 48 h;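 further: NT is the 2HG producing partner of a matched IDH1 knockdown line; 0% = DMSO-treated cells and -100% = media-only wells without cells; nearly all actives have a fitted effect of over 55% in size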
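Compounds were tested in concentration-response format on HT-1080-NT cells for 48 hours at 37 degrees C. Cell viability came from CellTiter-Glo luminescence; curves were classified by r2, response magnitude and activity.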
* marks the source's active call; other numbers are inactive results; i = inactive; ? = inconclusive; · = no result shown; [ ] = another dose, or the depositor's remark. Hits are enriched below; roughly 19% of the tested compounds scored in any of these assays. The call rests on the fitted dose curve; in most records, active means well fitted curve in the direction sought with a large enough effect; inconclusive means small, poorly fitted or top-dose-only effect, or another doubt; inactive means no such curve, though single readings can be large; an effect the other way counts as inactive or inconclusive. Unless noted, on the % scale 0 is the no-effect control and ±100 the full control effect; potency means the concentration at half of the fitted maximal effect.

SMILES	DT40 TDP1 CPT	DT40 TDP1 no CPT	KB-V1 cytotox	HT1080 IDH1KD tx	KB-3-1 tox	HT1080NT lethal
Cc1ccc(NC(=O)CCCOc2ccccc2)cc1S(=O)(=O)N1CCOCC1	?	?	i	-0.8%	i	-3.2%
C=CCC[C@H](Cc1ccc(F)cc1)C(=O)OC[C@@H](NC(=O)[C@H](CC=C)CC(=O)NCCO)c1ccccc1	20.6µM*	?	i	12.2%	i	0.0%
Cc1cccc(N2CCCn3c2nc2c3c(=O)n(CCN3CCOCC3)c(=O)n2C)c1	20.6µM*	?	?	-0.8%	i	7.7%
O=C(Nc1cc(S(=O)(=O)N2CCOCC2)ccc1N1CCOCC1)C1CCCO1 (stereo unspecified)	2.5%	-13.1%	i	-4.7%	i	-3.7%
COc1ccc2cc([C@H](C)C(=O)N(C)Cc3ccccc3N3CCCC3)ccc2c1	23.1µM*	25.9µM*	?	?	i	?
CC(C)Oc1cc(F)ccc1-c1cc(C(=O)Nc2ccc(C(C)C)cc2)[nH]n1	18.4µM*	14.6µM*	i	-24.9%	i	-23.3%
CCNC(=O)C1(C)CCCN(C(=O)CCc2cccs2)C1 (stereo unspecified)	-24.5%	-12.0%	i	?	i	19.5%
O=c1c2ccccc2nc2c3ccccc3c3nncn3n12	7.31µM*	5.17µM*	7.31µM*	-0.7%	?	7.2%
CCOC(=O)c1ccc(NC(=O)CCC(=O)N2Cc3ccccc3Oc3ncccc32)cc1	16.4µM*	20.6µM*	i	·	i	·
CCOC(=O)c1c(C)nc(C)c(C(=O)OCC)c1-c1ccc(O)c(OC)c1	?	-26.4%	i	-11.1%	i	-1.7%
Cc1cccc(Oc2ccc(NC(=O)CCC(=O)OCC(=O)c3ccc(Br)cc3)cc2)c1C	13µM*	11.6µM*	i	·	i	·
O=c1[nH]nc(Cc2ccc(-c3cccc(Cl)c3)o2)c2ccccc12	16.4µM*	?	i	?	i	?
CO[C@H]1C[C@H](O[C@H]2[C@H](C)[C@@H](O[C@@H]3O[C@H](C)C[C@H](N(C)C)[C@H]3OC(C)=O)[C@@H](C)C[C@]3(CO3)C(=O)[C@H](C)[C@@H](OC(C)=O)[C@@H](C)[C@@H](C)OC(=O)[C@@H]2C)O[C@@H](C)[C@@H]1OC(C)=O	10.9%[21.1 µM]	-17.3%[21.1 µM]	·	·	·	·
Cc1ccc(CNC(=O)C2CCN(C(=O)N3CC(C)Oc4ccc(Cl)cc43)CC2)cc1 (stereo unspecified)	?	18.4µM*	i	·	i	·
CCc1ccc(CNC(=O)C2CCCN(c3nnc(C)c4c(C)n(-c5ccc(OC)cc5)nc34)C2)cc1 (stereo unspecified)	4.61µM*	3.26µM*	?	·	i	·
C[C@@H]1CN([C@H](C)CO)C(=O)CCCn2nncc2CO[C@@H]1CN(C)S(=O)(=O)c1cccs1	-6.1%	-8.4%	i	17.6%	i	9.5%
O=S1(=O)N=C(Oc2cccc(-c3ccccc3)c2)c2ccccc21	·	·	i	·	i	·
CCOc1ccc(CCNC(=O)CS(=O)Cc2nc(-c3ccccc3C)oc2C)cc1OCC (stereo unspecified)	?	?	i	-7.7%	i	-0.3%
COc1ccc(-c2cc(C(F)(F)F)nc(SCCC(=O)Nc3ccc(O)cc3)n2)cc1	·	·	?	·	i	·
CCOC(=O)c1cnc2ccccc2c1NCCc1ccc(OC)c(OC)c1	16.4µM*	10.3µM*	i	0.6%	i	1.3%
COc1ccc(N2CC(NC(=O)C3CCCCC3)CC2=O)cc1OC (stereo unspecified)	-17.4%	11.5%	?	·	i	·
Cc1cnc(-n2ncc(C(=O)N(CCO)C(C)C)c2-c2cccs2)nc1-c1ccc(F)cc1	-4.4%	?	·	·	·	·
